# Values joined by “and” are separate entries in the source; they are usually repeats but may differ in a detail not shown here. Identical values can stand only once. Among all 5,500 compounds or so, about 2,000 (36%) were called active. Inconclusive results (about 18%) are left out. Some of the results follow. Values without a mark were called inactive. No stated cut-off is given here; in the data, active means normalized growth mostly below about 0.91 (no sharp cut-off); inconclusive means no clear call, values can overlap the other calls; inactive means mostly above about 0.92.
# Experiment: chemical genetic growth profiling, strain panel (AID 1159580);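 further: tested at 20 µM; growth read once vehicle control cultures reached saturation at 30 °C; 1 = growth at the plate median or of vehicle wells; lower values mean less growth of the strain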
# Conditions: S. cerevisiae deletion strains, growth OD
# [1] = locus YHR030C, strain SLT2, hits give low values
# [2] = locus YHR079C, strain IRE1, hits give low values
# [3] = locus YJL095W, strain BCK1, hits give low values
# [4] = locus YJR066W, strain TOR1, hits give low values
# [5] = locus YLR113W, strain HOG1, hits give low values
# [6] = locus YNL183C, strain NPR1, hits give low values
# [7] = locus YOR231W, strain MKK1, hits give low values
# [8] = locus YPL256C, strain CLN2, hits give low values
smiles,measurement,setting,value
COc1c(-c2coc3cc4c(cc3c2=O)CC(OC(C)=O)C(C)(C)O4)ccc2c1C=CC(C)(C)O2 (centres undefined),normalized growth,"locus YAL021C, strain ccr4, hits give low values",1.01
same,normalized growth,"locus YAL026C, strain drs2, hits give low values",1.04
same,normalized growth,"locus YAL030W, strain snc1, hits give low values",1.03
same,normalized growth,"locus YBL061C, strain skt5, hits give low values",1.02
same,normalized growth,"locus YBR009C, strain hhf1, hits give low values",1.02
same,normalized growth,"locus YBR023C, strain chs3, hits give low values",1.03
same,normalized growth,"locus YBR171W, strain sec66, hits give low values",1.05
same,normalized growth,"locus YBR231C, strain swc5, hits give low values",1.05
same,normalized growth,"locus YBR279W, strain paf1, hits give low values",1.03
same,normalized growth,"locus YCL011C, strain gbp2, hits give low values",1.04
same,normalized growth,"locus YCL016C, strain dcc1, hits give low values",1.03
same,normalized growth,"locus YCL061C, strain MRC1, hits give low values",1.03
same,normalized growth,"locus YCL069W, strain vba3, hits give low values",1.04
same,normalized growth,"locus YCR088W, strain abp1, hits give low values",1.04
same,normalized growth,"locus YDL005C, strain med2, hits give low values",1.04
same,normalized growth,"locus YDL040C, strain nat1, hits give low values",1.03
same,normalized growth,"locus YDR001C, strain nth1, hits give low values",1.03
same,normalized growth,"locus YDR069C, strain doa4, hits give low values",1.03
same,normalized growth,"locus YDR137W, strain rgp1, hits give low values",1.08
same,normalized growth,"locus YDR159W, strain sac3, hits give low values",1.05
same,normalized growth,"locus YDR195W, strain ref2",1.05
same,normalized growth,"locus YDR297W, strain sur2, hits give low values",1.03
same,normalized growth,"locus YDR334W, strain swr1, hits give low values",1.03
same,normalized growth,"locus YDR335W, strain msn5, hits give low values",1.03
same,normalized growth,"locus YDR392W, strain spt3, hits give low values",0.945
same,normalized growth,"locus YEL003W, strain gim4, hits give low values",1.03
same,normalized growth,"locus YEL037C, strain rad23, hits give low values",1.02
same,normalized growth,"locus YEL061C, strain CIN8 (second series), hits give low values",1.04
same,normalized growth,"locus YER015W, strain faa2, hits give low values",1.03
same,normalized growth,"locus YER016W, strain bim1, hits give low values",1.03
same,normalized growth,"locus YER111C, strain swi4, hits give low values",1.02
same,normalized growth,"locus YER155C, strain BEM2 (second series), hits give low values",1.03
same,normalized growth,"locus YFR010W, strain ubp6, hits give low values",1.03
same,normalized growth,"locus YGL167C, strain pmr1, hits give low values",1.03
same,normalized growth,"locus YGL173C, strain kem1, hits give low values",1.03
same,normalized growth,"locus YGL227W, strain vid30, hits give low values",1.04
same,normalized growth,"locus YGL240W, strain doc1, hits give low values",1.03
same,normalized growth,"locus YGL253W, strain hxk2, hits give low values",1.04
same,normalized growth,"locus YHR013C, strain ard1, hits give low values",1.03
same,normalized growth,"locus YHR027C, strain rpn1, hits give low values",1.02
same,normalized growth,[1],0.961
same,normalized growth,[2],0.947
same,normalized growth,"locus YHR142W, strain chs7, hits give low values",1.05
same,normalized growth,"locus YJL092W, strain hpr5, hits give low values",1.04
same,normalized growth,"locus YJL095W, strain BCK1 (second series), hits give low values",1.03
same,normalized growth,[3],0.973
same,normalized growth,"locus YJL115W, strain asf1, hits give low values",1.04
same,normalized growth,"locus YJL129C, strain trk1, hits give low values",1.06
same,normalized growth,"locus YJL154C, strain vps35, hits give low values",1.03
same,normalized growth,"locus YJL164C, strain tpk1, hits give low values",1.03
same,normalized growth,"locus YJL166W, strain qcr8, hits give low values",1.03
same,normalized growth,"locus YJL187C, strain SWE1, hits give low values",1.02
same,normalized growth,[4],0.973
same,normalized growth,"locus YKL160W, strain elf1, hits give low values",1.04
same,normalized growth,"locus YKR026C, strain gcn3, hits give low values",1.04
same,normalized growth,"locus YKR091W, strain srl3, hits give low values",1.02
same,normalized growth,"locus YLL001W, strain dnm1, hits give low values",1.03
same,normalized growth,"locus YLL026W, hits give low values",1.02
same,normalized growth,"locus YLL041C, strain sdh2, hits give low values",1.02
same,normalized growth,"locus YLR027C, strain aat2, hits give low values",1.03
same,normalized growth,[5],0.934
same,normalized growth,"locus YLR221C, strain rsa3, hits give low values",1.03
same,normalized growth,"locus YLR258W, strain gsy2, hits give low values",1.03
same,normalized growth,"locus YLR262C, strain YPT6 (second series), hits give low values",1.07
same,normalized growth,"locus YLR320W, strain mms22, hits give low values",1.03
same,normalized growth,"locus YLR342W, strain FKS1, hits give low values",1.03
same,normalized growth,"locus YLR357W, strain rsc2, hits give low values",1.04
same,normalized growth,"locus YLR370C, strain arc18, hits give low values",1.03
same,normalized growth,"locus YLR384C, strain iki3, hits give low values",1.02
same,normalized growth,"locus YML120C, strain ndi1, hits give low values",1.03
same,normalized growth,"locus YMR058W, strain fet3, hits give low values",1.04
same,normalized growth,"locus YMR125W, strain sto1, hits give low values",1.03
same,normalized growth,"locus YMR129W, hits give low values",1.03
same,normalized growth,"locus YMR205C, strain PFK2, hits give low values",1.04
same,normalized growth,"locus YMR231W, strain pep5, hits give low values",1.03
same,normalized growth,"locus YNL071W, strain lat1, hits give low values",1.03
same,normalized growth,[6],0.925
same,normalized growth,"locus YNL209W, strain ssb2, hits give low values",1.03
same,normalized growth,"locus YNL248C, strain rpa49, hits give low values",1.03
same,normalized growth,"locus YNL322C, strain KRE1 (second series), hits give low values",1.02
same,normalized growth,"locus YNR049C, strain mso1, hits give low values",1.03
same,normalized growth,"locus YOR001W, strain rrp6, hits give low values",1.02
same,normalized growth,"locus YOR070C, strain gyp1, hits give low values",1.02
same,normalized growth,"locus YOR080W, strain dia2, hits give low values",1.02
same,normalized growth,"locus YOR083W, strain WHI5, hits give low values",1.03
same,normalized growth,"locus YOR106W, strain vam3, hits give low values",1.06
same,normalized growth,[7],0.957
same,normalized growth,"locus YOR265W, strain rbl2, hits give low values",1.02
same,normalized growth,"locus YOR270C, strain vph1, hits give low values",1.03
same,normalized growth,"locus YOR290C, strain snf2, hits give low values",0.999
same,normalized growth,"locus YPL051W, strain arl3, hits give low values",1.03
same,normalized growth,"locus YPL078C, strain atp4, hits give low values",1.04
same,normalized growth,"locus YPL106C, strain sse1, hits give low values",1.05
same,normalized growth,"locus YPL240C, strain hsp82, hits give low values",1.02
same,normalized growth,[8],0.958
COc1c(CC(=O)c2cc3c(cc2O)OC(C)(C)C(O)C3)ccc2c1C=CC(C)(C)O2 (centres undefined),normalized growth,"locus YBR021W, strain FUR4, hits give low values",0.653 (active)
same,normalized growth,"locus YBR229C, strain ROT2, hits give low values",0.998
same,normalized growth,"locus YCL029C, strain bik1, hits give low values",0.975
same,normalized growth,"locus YDL035C, strain GPR1, hits give low values",1.01
same,normalized growth,"locus YDL074C, strain BRE1, hits give low values",0.926
same,normalized growth,"locus YDL101C, strain DUN1, hits give low values",1.01
same,normalized growth,"locus YDL185W, strain tfp1, hits give low values",1
same,normalized growth,"locus YDL192W, strain arf1, hits give low values",0.96
same,normalized growth,"locus YDR101C, strain arx1, hits give low values",0.974
same,normalized growth,"locus YDR162C, strain NBP2, hits give low values",1.01
same,normalized growth,"locus YDR318W, strain mcm21, hits give low values",0.984
same,normalized growth,"locus YDR388W, hits give low values",0.994
same,normalized growth,"locus YDR502C, strain sam2, hits give low values",1.01
same,normalized growth,"locus YEL061C, strain CIN8, hits give low values",1.01
same,normalized growth,"locus YER110C, hits give low values",1.01
same,normalized growth,"locus YER155C, strain BEM2, hits give low values",0.989
same,normalized growth,"locus YER167W, strain BCK2, hits give low values",1
same,normalized growth,"locus YGL078C, strain dbp3, hits give low values",1.01
same,normalized growth,"locus YGL086W, strain mad1, hits give low values",0.979
same,normalized growth,"locus YGL248W, strain PDE1, hits give low values",1.02
same,normalized growth,"locus YGR078C, strain PAC10, hits give low values",1.03
same,normalized growth,"locus YGR135W, strain pre9, hits give low values",1.05
same,normalized growth,"locus YGR252W, strain gcn5, hits give low values",0.937
same,normalized growth,[1],0.955
same,normalized growth,"locus YHR079C, strain IRE1 (second series), hits give low values",1
same,normalized growth,[2],0.958
same,normalized growth,"locus YHR094C, strain hxt1, hits give low values",1.01
same,normalized growth,"locus YHR129C, strain ARP1, hits give low values",0.997
same,normalized growth,"locus YHR200W, strain rpn10, hits give low values",1
same,normalized growth,"locus YIL066C, strain RNR3, hits give low values",0.997
same,normalized growth,"locus YIL073C, strain SPO22, hits give low values",1.05
same,normalized growth,"locus YIL125W, strain kgd1, hits give low values",0.982
same,normalized growth,"locus YIR030C, strain dcg1, hits give low values",0.987
same,normalized growth,[3],0.981 and 0.988
same,normalized growth,"locus YJL134W, strain LCB3, hits give low values",0.996
same,normalized growth,"locus YJL168C, strain set2, hits give low values",1.02
same,normalized growth,"locus YJL187C, strain SWE1 (second series), hits give low values",1.02
same,normalized growth,[4],0.935
same,normalized growth,"locus YKL009W, strain mrt4, hits give low values",0.992
same,normalized growth,"locus YKL068W, hits give low values",1
same,normalized growth,"locus YKL085W, strain MDH1 (second series), hits give low values",0.998
same,normalized growth,"locus YKL085W, strain MDH1, hits give low values",0.998
same,normalized growth,"locus YKR001C, strain vps1, hits give low values",0.961
same,normalized growth,"locus YLR039C, strain RIC1, hits give low values",1.08
same,normalized growth,"locus YLR058C, strain SHM2, hits give low values",0.999
same,normalized growth,"locus YLR102C, strain apc9, hits give low values",0.992
same,normalized growth,[5],0.961
same,normalized growth,"locus YLR262C, strain YPT6, hits give low values",1.02
same,normalized growth,"locus YLR268W, strain sec22, hits give low values",0.977
same,normalized growth,"locus YLR371W, strain rom2, hits give low values",0.998
same,normalized growth,"locus YLR418C, strain cdc73, hits give low values",0.938
same,normalized growth,"locus YML016C, strain PPZ1, hits give low values",0.999
same,normalized growth,"locus YML032C, strain rad52, hits give low values",0.982
same,normalized growth,"locus YML124C, strain tub3, hits give low values",0.984
same,normalized growth,"locus YMR078C, strain ctf18, hits give low values",1
same,normalized growth,"locus YMR223W, strain ubp8, hits give low values",1.01
same,normalized growth,"locus YMR263W, strain SAP30, hits give low values",0.996
same,normalized growth,"locus YMR307W, strain GAS1, hits give low values",0.807
same,normalized growth,"locus YNL067W, strain RPL9B, hits give low values",1.01
same,normalized growth,"locus YNL128W, strain TEP1, hits give low values",1.01
same,normalized growth,"locus YNL153C, strain GIM3, hits give low values",1.06
same,normalized growth,[6],0.937
same,normalized growth,"locus YNL233W, strain BNI4, hits give low values",0.997
same,normalized growth,"locus YNL250W, strain rad50, hits give low values",1.06
same,normalized growth,"locus YNL271C, strain bni1, hits give low values",0.996
same,normalized growth,"locus YNL298W, strain CLA4, hits give low values",0.991
same,normalized growth,"locus YNL307C, strain MCK1, hits give low values",0.988
same,normalized growth,"locus YNR052C, strain pop2, hits give low values",0.993
same,normalized growth,"locus YOL012C, strain htz1",1.64
same,normalized growth,"locus YOL147C, strain pex11, hits give low values",0.988
same,normalized growth,"locus YOR061W, strain CKA2, hits give low values",0.996
same,normalized growth,"locus YOR069W, strain VPS5, hits give low values",1
same,normalized growth,"locus YOR136W, strain idh2, hits give low values",0.996
same,normalized growth,"locus YOR144C, strain elg1, hits give low values",0.995
same,normalized growth,"locus YOR184W, strain ser1, hits give low values",0.851 (active)
same,normalized growth,[7],0.951
same,normalized growth,"locus YOR316C, strain cot1, hits give low values",0.998
same,normalized growth,"locus YPL055C, strain LGE1, hits give low values",0.942
same,normalized growth,[8],0.962
same,normalized growth,"locus YPR119W, strain clb2, hits give low values",0.999
same,normalized growth,"locus YPR141C, strain kar3, hits give low values",1
same,normalized growth,"locus YPR163C, strain tif3, hits give low values",0.988
same,normalized growth,"locus YPR167C, strain met16, hits give low values",1
same,normalized growth,"strain wtn01, hits give low values",0.972
